Results published in the supplement of paper PMC10127200.
Where a name gives a salt, the structure may show the parent alone.

What was measured:
Assay in all cases: Euclidean distance of Cell Painting phenotypic profile (signed KS, 77 features) to DMSO centroid (dimensionless distance); 5 or 10 uM (library dependent); higher = stronger phenotypic change vs DMSO (phenoactivity)
Conditions in all cases: 48 h
786-O = test system: 786-O
Procedure, shortened: (§1)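 Five cancer lines and a healthy fibroblast line received library compounds at 10 or 5 uM (library-dependent, 0.1% DMSO final) for 48 h. Stained cells were imaged confocally at 20X (9 fields/well). Harmony extracted 77 features, each scored as a signed Kolmogorov-Smirnov statistic against same-plate vehicle wells. Profiles were plate-position corrected, correlation-weighted and replicate-averaged at the top dose. Phenoactivity is the Euclidean distance from each profile to the median vehicle profile.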

A549 = test system: A549
Procedure, shortened: as §1

FB = test system: FB
Procedure, shortened: as §1

HEPG2 = test system: HEPG2
Procedure, shortened: as §1

OVCAR4 = test system: OVCAR4
Procedure, shortened: as §1

DU145 = test system: DU145
Procedure, shortened: as §1

Compound | Euclidean distance (786-O) | Euclidean distance (A549) | Euclidean distance (FB) | Euclidean distance (HEPG2) | Euclidean distance (OVCAR4) | Euclidean distance (DU145)
CN1CC[C@@H](NC(=O)Nc2ccc(C#N)cc2)C[C@@H]1c1nc2ccccc2[nH]1 | 2.28 | 1.79 | 3.81 | 1.1 | 1.73 | –
CN(C)C(=N)NC(=N)N [Metformin HCl] | 1.61 | 0.837 | 1.26 | 0.474 | 1.78 | –
O=c1[nH]nc2c3c(cccc13)N=C(CN1Cc3ccccc3C1)N2 | 0.985 | 1.29 | 1.31 | 2.35 | 1.42 | –
CCN(CC)C(=O)c1cccnc1 [Nikethamide] | 1.44 | 1.13 | 1.17 | 0.66 | 1.38 | –
Oc1ncnc2[nH]ncc12 [Allopurinol] | 1.04 | 0.955 | 1.01 | 0.506 | 1.21 | –
COCCOC(=O)C1=C(C)NC(C)=C(C(=O)OC/C=C/c2ccccc2)C1c1cccc([N+](=O)[O-])c1 (stereo not given) [Cilnidipine] | 2.22 | 1.04 | 1.29 | 1.61 | 1.46 | –
COc1ccc2c(c1)c(CC(=O)OCC(=O)O)c(C)n2C(=O)c1ccc(Cl)cc1 [Acemetacin] | 0.932 | 0.994 | 1.09 | 0.526 | 1.57 | –
CN1CCC[C@@H]1Cc1c[nH]c2ccc(CCS(=O)(=O)c3ccccc3)cc12 [Eletriptan HBr] | 0.938 | 0.828 | 1.17 | 0.778 | 1.33 | –
CCC1(c2ccccc2)C(=O)NCNC1=O [Primidone] | 1.2 | 0.708 | 1.19 | 0.442 | 2.2 | –
CCOC(=O)C1=C(C)NC(C)=C(C(=O)OC)C1c1cccc(Cl)c1Cl (stereo not given) [Felodipine] | 1.02 | 1.19 | 0.651 | 0.85 | 0.942 | –
O=C(c1ccccc1)c1ccc2n1CCC2C(=O)O (stereo not given) [Ketorolac tromethamine salt] | 0.861 | 0.868 | 0.834 | 0.47 | 0.82 | –
COC(=O)/C=C/C(=O)OC [Dimethyl Fumarate] | 1.01 | 1.07 | 0.598 | 1 | 1.15 | –
C[C@@H]1CN(c2c(F)c(N)c3c(=O)c(C(=O)O)cn(C4CC4)c3c2F)C[C@H](C)N1 [Sparfloxacin] | 0.878 | 1.28 | 0.552 | 0.632 | 1.26 | –
C=CCc1cc(OC)c(O)c(C(=O)NCCO)c1 [Alibendol] | 2.26 | 0.655 | 0.938 | – | 0.912 | 0.743
COc1ccc(CC(C)NCC(O)c2ccc(O)c(NC=O)c2)cc1 (stereo not given) [Formoterol Hemifumarate] | 1.29 | 0.672 | 0.886 | 1.15 | 1.94 | –
CN1CC[C@H](c2c(O)cc(O)c3c(=O)cc(-c4ccccc4Cl)oc23)[C@H](O)C1 [Flavopiridol (Alvocidib)] | 3.09 | 3.07 | 3.22 | 2.66 | 3.72 | –
